Assay results taken from PubChem BioAssay (NCATS).
A number with no mark means an inactive call. Inconclusive results are not listed. A call without a number means that no potency is given here. Calls of active or inactive are those of the source. Unless noted, calls follow the shape of the dose curve; as a rule, active = well fitted curve in the direction sought with a large enough effect; inconclusive = small, poorly fitted or top-dose-only effect, or another doubt; inactive = no such curve, though single readings can be large; an effect the other way counts as inactive or inconclusive.

Key:
[1] = molecular target: Cytochrome P450 3A4 (Homo sapiens) (UniProt P08684); experiment: qHTS Assay for Inhibitors and Substrates of Cytochrome P450 3A4 (AID 884); conditions: recombinant CYP3A4, Luciferin-PPXE luminescence; series mostly up to 57.1 µM; also: nearly all actives have a fitted effect of over 50% in size; also: potency is read from the fitted curve at half-maximal effect
Chain of Cytochrome P450 3A4 (Homo sapiens) (P08684 whole entry, looked up): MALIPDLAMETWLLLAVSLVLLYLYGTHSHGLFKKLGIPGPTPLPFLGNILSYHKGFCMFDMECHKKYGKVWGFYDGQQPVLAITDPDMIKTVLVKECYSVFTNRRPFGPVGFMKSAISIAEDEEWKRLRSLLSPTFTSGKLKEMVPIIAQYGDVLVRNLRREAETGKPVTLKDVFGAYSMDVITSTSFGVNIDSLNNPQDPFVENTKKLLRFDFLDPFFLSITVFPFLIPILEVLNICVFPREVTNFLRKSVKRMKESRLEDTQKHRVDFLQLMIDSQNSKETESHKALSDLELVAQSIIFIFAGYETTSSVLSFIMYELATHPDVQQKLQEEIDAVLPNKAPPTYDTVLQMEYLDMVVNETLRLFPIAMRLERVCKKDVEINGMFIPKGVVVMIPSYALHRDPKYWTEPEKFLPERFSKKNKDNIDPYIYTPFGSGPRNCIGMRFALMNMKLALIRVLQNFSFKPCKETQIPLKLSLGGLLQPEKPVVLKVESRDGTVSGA
Summary of the method: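 Luminescent readout of luciferin produced by CYP3A4 (20 nM) dealkylation of Luciferin-PPXE, 25 uM (its KM). NADPH-driven reaction ran 60 min at RT after 10 min compound preincubation; data scaled to 57 uM ketoconazole as 100% inhibition.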

[2] = molecular target: Cytochrome P450 3A4 (Homo sapiens) (UniProt P08684); experiment: qHTS Assay for Activators of Cytochrome P450 3A4 (AID 885); conditions: recombinant CYP3A4, Luciferin-PPXE luminescence, 60 min; series mostly up to 57.1 µM; also: nearly all actives have a fitted effect of over 65% in size
Summary of the method: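 CYP3A4 activity: Luciferin-PPXE O-dealkylation, 25uM substrate, 200mM KPO4, RT throughout. Read-out is luciferase luminescence; higher values reflect activation.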

[3] = Confirmation and Secondary Assay for Modulators of Hemoglobin Beta Chain Splicing at IVS2 654 locus (AID 910); conditions: HeLa EGFP-654 splicing reporter, GFP fluorescence, 48 h; series mostly up to 46.1 µM;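 also: HeLa cells stably carrying EGFP split by mutant beta-globin IVS2-654 intron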
Summary of the method: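 HeLa cells stably expressing EGFP interrupted by β-globin IVS2-654 intron, seeded overnight in Opti-MEM/2% FCS, then treated 2 days at 37 °C. Restored splicing read as total peak GFP intensity per well by laser scanning cytometry (488 nm excitation, 500–520 nm emission); 500 nM antisense PNA as control.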

[4] = test system: 7G8; experiment: qHTS profiling for inhibitors of Plasmodium falciparum proliferation (AID 504749); also: nearly all actives have a fitted effect of over 60% in size; also: potency is read from the fitted curve at half-maximal effect; conditions: P. falciparum in erythrocytes, SYBR Green DNA, 72 h; series mostly up to 12.8 µM
Summary of the method: (§1)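 SYBR Green fluorescence (ex 485 nm, em 535 nm) reports parasite DNA after 72 h compound exposure of infected red cells at 0.3% parasitemia, 2.5% hematocrit; signal normalized to 0.29 uM artemisinin and vehicle wells.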

[5] = test system: CP203; experiment: as above; conditions: P. falciparum in erythrocytes, SYBR Green DNA, 72 h; series mostly up to 12.8 µM
Summary of the method: as §1

[6] = test system: CP215; experiment: as above; conditions: P. falciparum in erythrocytes, SYBR Green DNA, 72 h; series mostly up to 12.8 µM
Summary of the method: as §1

[7] = test system: CP335; experiment: as above; conditions: P. falciparum in erythrocytes, SYBR Green DNA, 72 h; series mostly up to 12.8 µM
Summary of the method: as §1

[8] = test system: DFO2036; experiment: as above; conditions: P. falciparum in erythrocytes, SYBR Green DNA, 72 h; series mostly up to 12.8 µM
Summary of the method: as §1

[9] = test system: DIV14; experiment: as above; conditions: P. falciparum in erythrocytes, SYBR Green DNA, 72 h; series mostly up to 12.8 µM
Summary of the method: as §1

[10] = test system: ICS; experiment: as above; conditions: P. falciparum in erythrocytes, SYBR Green DNA, 72 h; series mostly up to 12.8 µM
Summary of the method: as §1

[11] = test system: TAB113; experiment: as above; conditions: P. falciparum in erythrocytes, SYBR Green DNA, 72 h; series mostly up to 12.8 µM
Summary of the method: as §1

[12] = test system: W2; experiment: as above; conditions: P. falciparum in erythrocytes, SYBR Green DNA, 72 h; series mostly up to 12.8 µM
Summary of the method: as §1

[13] = Confirmation and Secondary Assay for Modulators of Hemoglobin Beta Chain Splicing at IVS2 705 locus (AID 930); conditions: HeLa EGFP-705 splicing reporter, GFP fluorescence, 48 h; series mostly up to 46.1 µM;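 also: HeLa cells stably expressing the EGFP-705 splicing reporter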
Summary of the method: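 Restored EGFP fluorescence after 2-day compound exposure reports splicing correction in IVS2-705 EGFP reporter HeLa cells; positive control was 500 nM splice-blocking PNA oligo. Signal measured as well total peak GFP intensity (488 nm excitation).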

[14] = S16 Schwann cell PMP22 intronic element firefly luciferase assay (AID 624032); conditions: S16 rat Schwann cells, PMP22 element FLuc, 24 h; series mostly up to 25.7 µM; also: nearly all actives have a fitted effect of over 30% in size
Summary of the method: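 Rat S16 Schwann cells stably carrying firefly luciferase driven by a PMP22 intronic element, in 10% FBS, treated 24 h at 37 C. ONE-Glo luminescence normalized to PTC124 control and DMSO (0%); curves classed by r2, magnitude and activity.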

[15] = S16 Schwann cell PMP22 intronic element beta-lactamase assay (AID 624044; calls by dose curve; also: nearly all actives have a fitted effect of over 15% in size); conditions: S16 rat Schwann cells, PMP22 element beta-lactamase FRET, 24 h; series mostly up to 17.1 µM
Summary of the method: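 Beta-lactamase reporter under a PMP22 intronic regulatory element in stable S16 rat Schwann cells; 24 h compound exposure. 460 nm blue signal normalized between DMSO (0%) and potassium clavulanate, with 535 nm FRET tracking viability; curves classed by r2 and response.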

Structure (SMILES) | Potency [1] | Potency [2] | Potency [3] | Potency [4] | Potency [5] | Potency [6] | Potency [7] | Potency [8] | Potency [9] | Potency [10] | Potency [11] | Potency [12] | Potency [13] | Potency [14] | Potency [15]
COc1cc(C2c3cc4c(cc3C(O[C@@H]3OC5COC(c6cccs6)OC5C(O)C3O)C3COC(=O)C23)OCO4)cc(OC)c1O (stereo partly specified) | 6.31 µM (active) | inactive | inactive | 0.631 µM (active) | 3.79 µM (active) | 4.26 µM (active) | 1.69 µM (active) | 1.12 µM (active) | 1.9 µM (active) | 1.26 µM (active) | 2.24 µM (active) | 1.2 µM (active) |  |  | 
CNC1CC(N)[C@H](O)[C@@H](O[C@@H]2OC(CO)C3OC4(OC(C(N)CO)C(O)C(O)C4O)O[C@@H]3[C@H]2O)C1O (stereo partly specified) | inactive |  | inactive | inactive | inactive | inactive | inactive | inactive | inactive | inactive | inactive |  | inactive | inactive | inactive
Nc1nc2ncc(CNc3ccc(C(=O)NC(CCC(=O)O)C(=O)O)cc3)nc2c(=O)[nH]1 (stereo unspecified) | inactive |  | inactive | inactive | inactive |  | inactive | inactive |  | inactive | inactive | inactive | inactive | inactive | 
O=C1OC(CO)C(O)C(O)C1O (stereo unspecified) | inactive |  | inactive | inactive | inactive | inactive | inactive |  | inactive | inactive | inactive | inactive | inactive | inactive | inactive
COc1ccc2cc1Oc1ccc(cc1)CC1c3c(cc4c(c3Oc3cc5c(cc3OC)CCN(C)C5C2)OCO4)CCN1C (stereo unspecified) |  |  | inactive | 2.24 µM (active) | 12 µM (active) |  | 6.01 µM (active) | 7.94 µM (active) | 5.36 µM (active) | 2.82 µM (active) | 7.08 µM (active) | 1.9 µM (active) | inactive | inactive | inactive
Cc1cc(O)c(C=O)c2c1C(=O)Oc1c(COC(=O)/C=C/C(=O)O)c(O)c(C(=O)O)c(C)c1O2 |  | inactive | inactive |  |  |  |  |  |  |  |  |  | inactive |  | 
CN(C)CCCOC1C(C(O)CO)OC2OC(C)(C)O[C@@H]21 (stereo partly specified) | inactive |  | inactive | inactive | inactive | inactive | inactive |  | inactive | inactive | inactive | inactive | inactive | inactive | inactive
C[C@]12CCC(=O)C=C1CCC1C2C(=O)C[C@]2(C)C1CC[C@]2(O)C(=O)CO (stereo partly specified) | inactive |  | inactive | inactive | inactive | inactive | inactive | inactive |  | inactive | inactive | inactive | inactive | inactive | inactive
CC1(C)SC2C(N3C(=O)C(c4ccccc4)NC3(C)C)C(=O)N2C1C(=O)O (stereo unspecified) | inactive |  | inactive | inactive | inactive | inactive | inactive | inactive | inactive | inactive | inactive | inactive | inactive | inactive | 
CCCC(=O)O[C@]1(C(=O)CO)CCC2[C@@H]3CCC4=CC(=O)CC[C@]4(C)C3C(O)C[C@]21C (stereo partly specified) | inactive |  | inactive | inactive | inactive | inactive | inactive |  | inactive | inactive | inactive | inactive |  | inactive | 
CCC(CCC(C)C1CCC2C3CC=C4CC(O)CC[C@@]4(C)C3CC[C@@]12C)C(C)C (stereo partly specified) |  |  | inactive | inactive | inactive | inactive | inactive |  | inactive | inactive | inactive | inactive |  | inactive | 
CN1CC(=O)N=C1N | inactive |  | inactive | inactive | inactive | inactive | inactive | inactive | inactive | inactive | inactive | inactive | inactive | inactive | inactive
Cc1cc(O)c(C=O)c2c1C(=O)Oc1c(C)c(O)c3c(c1O2)C(O)OC3=O (stereo unspecified) |  | inactive | inactive |  |  |  |  |  |  |  |  |  | inactive |  | 
CCC(C)C(=O)OC1CC(O)C=C2C=CC(C)C(CCC(O)CC(O)CC(=O)O)C21 (stereo unspecified) | inactive |  | inactive |  | inactive | inactive | inactive |  | inactive | inactive | inactive | inactive | inactive | inactive | 
CC(=O)O[C@@]1(C(C)=O)CCC2C3CC(C)C4=CC(=O)CC[C@@]4(C)C3CC[C@]21C (stereo partly specified) |  | inactive | inactive | 7.94 µM (active) | inactive | inactive |  |  | inactive |  |  | inactive | inactive |  | 
C=Cc1c(C)/c2[n-]/c1=C\c1[n-]c(c(CC)c1C)/C=c1\[n-]c3c(c1C)C(=O)C(C(=O)[O-])C=3c1[n-]c(c(C)c1CCC(=O)[O-])\C=2.[Cu].[Na+].[Na+] (stereo unspecified) |  | inactive | inactive |  |  |  |  | inactive |  |  |  | 12 µM (active) | inactive | inactive | 
C[C@@]12CCC(=O)C=C1C=CC1C2CC[C@]2(C)C1CC[C@@]21CCC(=O)O1 (stereo partly specified) | inactive |  | inactive |  | inactive | inactive | inactive | inactive |  |  | inactive | inactive | inactive |  | inactive
